Experimental data published in PubChem BioAssay AID1851 (National Center for Advancing Translational Sciences (NCATS), 2009).
“And” between values parts separate entries of the source, which are not always exact repeats. Identical values can stand only once. Out of some 16,000 compounds screened, about 2,600 (16%) were called active. Not shown: some 20% with an inconclusive outcome. Calls follow the shape of the dose curve; as a rule, active = well fitted curve in the direction sought with a large enough effect; inconclusive = small, poorly fitted or top-dose-only effect, or effect the other way; inactive = no such curve, though single readings can be large or run the other way. A selection follows. Some compounds were tested as several samples or in several runs, with calls that do not always agree.

These compounds were tested against Cytochrome P450 2D6 (Homo sapiens) (UniProt P10635) (assay: Cytochrome panel assay with activity outcomes). Conditions: recombinant CYP, pro-luciferin dealkylation, luminescence, p450-cyp2d6; series mostly up to 57.1 µM; activity, negative = inhibition: at the top concentration.
Chain of Cytochrome P450 2D6 (Homo sapiens) (P10635 whole entry, looked up): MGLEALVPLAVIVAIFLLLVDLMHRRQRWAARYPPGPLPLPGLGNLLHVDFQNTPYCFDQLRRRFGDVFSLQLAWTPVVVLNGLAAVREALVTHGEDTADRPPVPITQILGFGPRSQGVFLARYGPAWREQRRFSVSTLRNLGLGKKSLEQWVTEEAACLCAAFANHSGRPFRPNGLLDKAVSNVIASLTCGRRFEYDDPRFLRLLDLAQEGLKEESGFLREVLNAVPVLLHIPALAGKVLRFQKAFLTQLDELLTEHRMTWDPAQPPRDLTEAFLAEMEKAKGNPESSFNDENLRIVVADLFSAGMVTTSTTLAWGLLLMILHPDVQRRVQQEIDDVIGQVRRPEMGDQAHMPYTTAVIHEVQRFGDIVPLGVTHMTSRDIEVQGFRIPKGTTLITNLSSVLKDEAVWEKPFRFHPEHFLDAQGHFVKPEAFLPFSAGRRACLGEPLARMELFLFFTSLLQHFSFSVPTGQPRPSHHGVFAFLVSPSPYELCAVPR
% is scaled to controls: 0 for no effect and ±100 for the full control effect.

SMILES | activity, negative = inhibition | AC50
O=C(CSc1ccc(Cl)cc1)Nc1cccc(NC(=O)c2ccco2)c1 | – | 6.31 µM (active)
CC(C)NC(=O)N1CC[C@@]2(CCCN(C(=O)c3csnn3)C2)C1 | 0.0943% (inactive) | –
O=C(c1cc(-c2ccccc2Cl)on1)N1CCN(C(=O)c2ccco2)CC1 | -1.39% (inactive) | –
COc1cnc(-c2ccccn2)nc1Sc1c(Cl)cccc1Cl | -25% (inactive) | –
CC(=C/c1ccccc1)/C=N/n1cnnc1 | -4.74% (inactive) | –
CC(=O)Nc1ccc(NC(=O)Cn2c(-c3ccc(F)cc3)cnc2SCC(=O)Nc2c(C)cccc2C)cc1 | -9.43% (inactive) | –
COC(Cc1nnc(SC)n1-c1ccccc1)OC | 10.6% (inactive) | –
Cc1cccc(-n2nnc3cnn(C)c3c2=O)c1 | 23.6% (inactive) | –
Cc1ccc(C(=O)COC(=O)CNC(=O)Cc2ccccc2)cc1[N+](=O)[O-] | -10.1% (inactive) | –
CC(C)SC(=N)N | -10% (inactive) | –
CCOCCCNC(=O)CCS(=O)(=O)Cc1ccc(C)cc1 | -3.09% (inactive) | –
O=S(=O)(c1ccccc1)N1N=C(c2cccs2)CC1c1ccc(Br)cc1 (stereo unspecified) | – | 1.12 µM (active)
O=c1c2ccccc2c(-c2ccccc2)nn1Cc1ccc(Cl)cc1 | – | 11.2 µM (active)
C[C@](N)(COP(=O)(O)O)C(=O)O | 2.61% (inactive) | –
O=C(Nc1ccc(N=Nc2ccccc2)cc1)c1ccc(Cl)cc1Cl | 8% (inactive) | –
N#Cc1cccc(NC(=O)N2CCC3(CC2)CCN(C(=O)c2cccc(F)c2)CC3)c1 | -13.4% (inactive) | –
OCCNc1ncnc2nc[nH]c12 | -4.05% [at 11.4 µM] (inactive) | –
O=C(c1cnccn1)N1CCC[C@@]2(CCN(c3ccncc3)C2)C1 | 4.46% (inactive) | –
COc1cccc(Cn2c(=O)c(CCc3ccccc3)nc3cnc(N(C)C)nc32)c1 | -1.17% (inactive) | –
CCOC(=O)N1CCN(C(=O)c2ccc(NC(C)=O)cc2)CC1 | 6.16% (inactive) | –
COc1ccc2c(c1)CCCC21NC(=O)N(CC(N)=O)C1=O (stereo unspecified) | 11.4% (inactive) | –
N=C(N)CCNC(=O)[C@@H]1CCC(N)=N1 | 2.49% [at 11.4 µM] (inactive) | –

SMILES | activity, negative = inhibition | AC50
O=C(COc1ccc2ccccc2c1)NNC(=O)Cc1cccc2ccccc12 | -1.19% (inactive) | –
COc1ccc(OC)c(NC(=O)CC(Cc2ccccc2OC)C(=O)O)c1 (stereo unspecified) | 25% (inactive) | –
COCC1C2CC[C@H]3C(OCc4ccc(F)cc4C(F)(F)F)OC[C@]4(C)[C@H]3C2=C(CN4C(=O)OC(C)(C)C)[C@H](C)C1COC (stereo partly specified) | -9.86% (inactive) | –
CC(C)CC(=O)N1CCC(N2CCN(c3ccccc3)CC2)CC1 | -26.8% (inactive) | –
Cc1noc(C)c1C(=O)N1CCC2(CCN(Cc3ccncc3)CC2)CC1 | – | inactive
COc1cccc(NC(=O)CSc2nc3ccccc3cc2Cc2ccccc2)c1 | -12.4% (inactive) | –
COc1ccc(NC(=O)COC(=O)c2c3c(nc4ccccc24)CCCC3)cc1 | -28.1% (inactive) | –
NCC[C@H](N)C(=O)O | 6.66% [at 11.4 µM] (inactive) | –
CC(=O)OC[C@H]1O[C@@H](O/N=C(\C)CCN2CCCCc3nc(C)c(C)cc32)[C@H](OC(C)=O)[C@@H](OC(C)=O)[C@H]1OC(C)=O | – | 3.98 µM (active)
COc1ccc2[nH]cc(CCNc3ncnc4ccc(-c5ccccc5C#N)cc34)c2c1 | – | 7.94 µM (active)
Cc1ccc(NC(=O)c2sc3nc[nH]c(=O)c3c2C)c(C)c1 | -18.3% (inactive) | –
Cc1ccc(-n2[nH]c(C)c(C=Nc3ccc4[nH]c(=O)[nH]c4c3)c2=O)cc1C | -6.33% (inactive) | –
CN(C)C(=O)c1ccc(-c2nc(Nc3ccncc3)c3ccccc3n2)cc1 | -6.54% (inactive) | –
COc1cc2c(cc1OC)-c1cc(NCc3ccccn3)nc(=O)n1CC2 | -23.8% (inactive) | –
COCC(=O)N/N=C/c1ccc(Sc2nc3ccccc3s2)o1 | -14.8% (inactive) | –
CCCCCCCCCCCCCCCCCCc1ccc(C(=O)/C=C\C(=O)O)cc1 | 2.49% (inactive) | –
CCOC(=O)C1(S(=O)(=O)c2ccccc2)CCN(Cc2ccccc2)CC1 | – | 2 µM (active)
Cc1nc(/N=C(\N)Nc2ccccc2)nc2ccccc12 | -12.1% (inactive) | –
Cc1ccccc1NC(=O)c1ccc(N/N=C/c2ccccc2O)c([N+](=O)[O-])c1 | 7.35% (inactive) | –
CCC(=O)c1ccc(OCC(O)CN(CCc2ccccc2)Cc2ccccc2)cc1 (stereo unspecified) | – | 1 µM (active)
CCOc1ccc(NC(=O)c2ccc(Br)o2)c([N+](=O)[O-])c1 | -3.66% (inactive) | –
CN1CCc2[nH]nc(-c3n[nH]c4c3CN(C)CC4)c2C1 | 11.7% [at 11.4 µM] (inactive) | –

SMILES | activity, negative = inhibition | AC50
COc1ccc2c(CC(=O)NCC3CCC(C(=O)O)CC3)cc(=O)oc2c1 (stereo unspecified) | – | 6.31 µM (active)
CCN(CC)c1ccc(/C=C/c2nc3ccccc3s2)cc1 | – | 28.2 µM (active)
CCC(=O)NNC(=O)CCC(=O)Nc1ccccc1 | 18% (inactive) | –
CCCSc1nc(NCc2ccco2)c2c3c(sc2n1)COC(C)(C)C3 | – | 14.1 µM (active)
CCc1ccccc1NC(=S)NCc1ccc2c(c1)OCO2 | – | 1.26 µM (active)
Cc1noc(C)c1-c1ccc2ncnc(NCc3cccs3)c2c1 | – | 20 µM (active)
Cn1cc(-c2nc3cncnc3n(-c3ccccc3)c2=O)c2ccccc21 | -7.45% (inactive) | –
COc1n[nH]c2nncnc12 | 4.07% (inactive) | –
CCOC(=O)C(NC(C)=O)C(OC(C)=O)c1cccc(N(CCO)CCO)c1 (stereo unspecified) | -0.0705% (inactive) | –
COC(=O)c1[nH]c2ccc(Br)cc2c1NC(=O)CN1CCCc2ccccc21 | -30% (inactive) | –
Cc1cc(Oc2ccc(-c3ccccc3)cc2)nc(N2CCOCC2)n1 | -22.5% (inactive) | –
Cc1ccc2c(c1)N(CCC(=O)NCCN1CCOCC1)C(=O)CO2 | -18.8% (inactive) | –
Cc1cccc(N2CC(O)=C(c3nc4ccccc4n3C)C2=N)c1 | -23.1% (inactive) | –
O=C(CSc1nc2ccc([N+](=O)[O-])cc2s1)c1ccc2ccccc2c1 | -13.4% [at 11.4 µM] (inactive) | –
COCC(=O)N1CCC2(CC1)CN(C(c1ccccc1)c1ccccc1)C2 | – | 2.51 µM (active)
C[C@H](N[C@@H](C)COc1ccccc1)[C@H](O)c1ccc(O)cc1 | – | 0.316 µM (active)
O=C(Nc1ccccc1)c1ccccc1CC[N+](=O)[O-] | 7.91% (inactive) | –
Cc1nc2nc(-c3ccc(Cl)cc3)nn2c(C)c1Cl | -3.06% (inactive) | –
Cc1ccc(S(=O)(=O)N(CCCN2CCCC2=O)Cc2cc3c(C)ccc(C)c3[nH]c2=O)cc1 | – | 14.1 µM (active)
CCC(=O)OCN1C(=O)C=CC1=O | 6.64% [at 11.4 µM] (inactive) | –
CCN1CCc2c(sc(NC(=S)NC(=O)c3ccccc3)c2C#N)C1 | 1.83% (inactive) | –
Nc1ccccc1S[C@@H](C[N+](=O)[O-])c1ccc2c(c1)OCO2 | – | 3.98 µM (active)

SMILES | activity, negative = inhibition | AC50
Cc1ccc(CS(=O)(=O)CCC(=O)NCc2ccccn2)cc1 | 2.91% (inactive) | –
COc1ccc(-c2nc3cnc(N4CCN(C)CC4)nc3n(Cc3ccc(F)cc3)c2=O)cc1 | -1.05% (inactive) | –
Clc1ccccc1-c1nc(-n2ccnc2)c2ccccc2n1 | – | 12.6 µM (active)
CCSc1nnc(NC(=O)COc2ccc3ccccc3c2)s1 | -5.34% (inactive) | –
CC(C)(C)OC(=O)COc1cc(OCC(=O)OC(C)(C)C)c2c(=O)cc(-c3ccccc3)oc2c1 | 4.28% (inactive) | –
Nc1ncnc2c1nc(-c1ccccc1)n2[C@H]1O[C@@H](CO)[C@@H](O)[C@H]1O | 11.6% [at 11.4 µM] (inactive) | –
COc1cc(C(=O)N2CCC(NC(=O)C(Cc3ccc(C(C)C)cc3)NC(C)=O)CC2)cc(OC)c1OC (stereo unspecified) | -11.8% (inactive) | –
CCOC(=O)N1CCN(C(=O)c2ccc(OC)c(OC)c2)CC1 | 5.75% (inactive) | –
COc1ccc(Oc2ncc3nc(-c4cccc(C#N)c4)c(=O)n(Cc4cccc(OC)c4)c3n2)cc1 | -1.33% (inactive) | –
O=C(CS(=O)c1cccc(Cl)c1)Nc1ccccc1Cl (stereo unspecified) | -31.7% (inactive) | –
Cc1ccccc1C(=O)NNC(=O)c1ccc(F)cc1 | 0.144% (inactive) | –
COc1ccc2cc3cc(C(=O)NCCCN4CCOCC4)oc3nc2c1 | -4.17% (inactive) | –
Cc1noc(NS(=O)(=O)c2cccc3c(N(C)C)cccc23)c1C | -6% (inactive) | –
Cn1c(=O)c2[nH]c(C3CCCC3)nc2n(C)c1=O | 10.2% (inactive) | –
N[C@](CC1c2ccccc2Oc2ccccc21)(C(=O)O)[C@@H]1C[C@@H]1C(=O)O | 8.73% (inactive) | –
COc1ccc(CNc2ncnc3ccc(-c4cccc(C#N)c4)cc23)c(OC)c1 | -10% (inactive) | –
NC(=O)N1c2ccccc2C=Cc2ccccc21 | 1.87% [at 25.6 µM] (inactive) | –
COC(=O)[C@@]1(Cc2ccc(F)cc2)[C@@H]2[C@@H](CC(=O)[C@H]2CC(=O)C(=O)N2CCCC2)CN1C(=O)c1ccccc1 | 0.0192% (inactive) | –
O=C(NC1(C(F)(F)F)C(=O)Nc2c1c(=O)[nH]c(=O)n2-c1ccc(F)cc1)c1cccnc1 (stereo unspecified) | 7.79% (inactive) | –
CCC/C=C(\CCC)C(NS(=O)(=O)c1cccs1)c1ccc(C(=O)OC)cc1 (stereo unspecified) | – | 6.31 µM (active)
O=C(NNS(=O)(=O)c1ccc(Cl)cc1)c1cnn(-c2ccccc2)c1-n1cccc1 | – | 2 µM (active)
Cc1cccc(C(=O)Nc2nnc(-c3ccc(C(C)(C)C)cc3)s2)c1 | 7.99% (inactive) | –

SMILES | activity, negative = inhibition | AC50
CC1=C(C(=O)Nc2cccnc2)C(c2cccnc2)n2nc(-c3cccs3)nc2N1 (stereo unspecified) | 11.8% (inactive) | –
Cc1cc(C)c(S(=O)(=O)Nc2ccccc2C(F)(F)F)c(C)c1 | – | 6.31 µM (active)
C/C(=N\NC(=S)Nc1cccc(C)c1)c1ccccc1 | -25.1% (inactive) | –
CC(C)(C)N(NC(=O)Nc1ccccc1)C(=O)c1ccccc1Cl | 16.3% (inactive) | –
CCNc1ncc2nc(-c3ccc(OC)cc3)c(=O)n(Cc3cccs3)c2n1 | -0.478% (inactive) | –
Clc1ccccc1-c1nc(NCc2cccs2)c2ccccc2n1 | – | 12.6 µM (active)
CCCCCc1nc2c(=O)[nH]c3ccccc3c2o1 | -9.54% (inactive) | –
Cc1ccc(NC(=O)CN2C(=O)S/C(=C\c3cccn3C)C2=O)cc1 | 22% (inactive) | –
CC(C)C(=O)Cc1ccc2ccccc2n1 | 5.06% [at 11.4 µM] (inactive) | –
O=C1CSC(c2ccccn2)N1c1ccc(Cl)c(Cl)c1 (stereo unspecified) | -11.2% (inactive) | –
C/C(=N\NC(=O)c1ccccc1C)c1ccc(NC(=O)c2cccs2)cc1 | -5.07% (inactive) | –
Nc1ccc(CCNc2ncnc3c2ncn3[C@@H]2O[C@@H](CO)[C@H](O)[C@@H]2O)cc1 | -4.1% (inactive) | –
O=[N+]([O-])c1ccc(/C=N/n2c(COc3ccccc3)n[nH]c2=S)cc1 | -10.7% (inactive) | –
CCOc1ccc(C2=Nn3c(nnc3-c3ccco3)SC2)cc1 | -6.18% (inactive) | –
COc1ccc(Oc2c(Cl)cnn(-c3ccccc3)c2=O)cc1 | -3.24% (inactive) | –
Cc1ccc(C)c(NC(=O)Cn2nnc(C(=O)Nc3c(C)cccc3C)c2N)c1 | -25.4% (inactive) | –
CCOC(=O)c1ccccc1OCc1cc(/C=N/n2cnnc2)ccc1OC | -11.9% (inactive) | –
C[C@]12CC3CC(N)(C1)C[C@@](C)(C3)C2 | – | inactive and 316 nM (active)
